CYP2C19 activ: activators of human cytochrome P450 2C19; AID 1025; activation factor at 5 µM; P33261; recombinant CYP2C19, luciferin-H EGE luminescence; stronger effect = higher value; 0 = fully inhibited enzyme, 1 = untreated enzyme; 96,000 tested, under 10 active;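 active = activation factor of at least 2 at 5 µM in the primary screen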;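 also: 0 = wells with 2.5 mM tranylcypromine and 1 = vehicle-only wells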
Target sequence (P33261 whole entry, looked up): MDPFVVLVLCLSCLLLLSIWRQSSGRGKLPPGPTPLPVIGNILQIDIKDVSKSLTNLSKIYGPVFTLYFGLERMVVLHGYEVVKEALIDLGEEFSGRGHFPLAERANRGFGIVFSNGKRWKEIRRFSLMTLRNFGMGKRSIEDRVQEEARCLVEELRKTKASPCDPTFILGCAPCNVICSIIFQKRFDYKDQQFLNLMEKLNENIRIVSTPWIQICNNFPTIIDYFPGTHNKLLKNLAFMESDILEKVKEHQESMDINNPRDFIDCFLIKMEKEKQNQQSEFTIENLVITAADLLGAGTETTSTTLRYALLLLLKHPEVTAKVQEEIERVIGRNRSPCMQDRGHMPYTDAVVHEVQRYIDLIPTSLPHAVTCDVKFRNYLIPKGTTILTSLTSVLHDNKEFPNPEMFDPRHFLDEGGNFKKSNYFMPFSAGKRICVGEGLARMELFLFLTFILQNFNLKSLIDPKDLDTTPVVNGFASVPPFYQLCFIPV
CYP2C9 act: CYP2C9 (human) activation. activation factor at 5 µM. recombinant CYP2C9, luciferin-H conversion, luminescence; stronger effect = higher value; factor 1 = untreated enzyme, 0 = blocked. 96,000 compounds, 1.4% hits. P11712;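 active = activation factor of 2 or more for CYP2C9 at a 5 µM dose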;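 also: 0 = sulfaphenazole-blocked wells and 1 = vehicle-only wells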
CYP2C19 inhib: inhibitors of human CYP2C19 | P33261 | CYP2C19 Supersomes, luciferin-H EGE luminescence, 30 min | inhibition, % at 5 µM | 96,000 compounds, 21% hits | AID 778;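 active = CYP2C19 inhibition above a set limit at 5 µM in the primary screen, cut at about 50% in these data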;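 also: plate controls were negative control wells for no effect and 2.5 mM tranylcypromine positive control for full effect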
CYP2C9 inhib: inhibitors of human CYP2C9; P11712; CYP2C9 Supersomes, luciferin-H conversion, luminescence; inhibition, % at 5 µM; 96,000 compounds, 20% hits; AID 777;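 active = blocking of liver enzyme CYP2C9 beyond about 50% at 5 µM, limit read from the data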
hDAT+cocaine: modulates human dopamine transporter uptake under cocaine | AID 449768 | Q01959 | B-score at 10 µM | LLC-PK1 hDAT cells, [14C]-dopamine uptake with cocaine IC80; actives deviate in either direction | 110,000 compounds, 1.3% hits;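 active = Z score or B-score, a plate-position-corrected score, falls beyond the plate's 99.7% confidence bounds, in either direction; inactive = both scores lie inside the 99.7% bounds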;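 also: scored against the spread of the other compound wells on the same plate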
D1 allo mod: allosterically modulates the human D1 dopamine receptor; P21728; HEK293 D1, CRE-luciferase, dopamine EC30 potentiation; actives deviate in either direction; B-score at 10 µM; 58,000 compounds, 5.9% hits; AID 641;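 active = luminescence count or its row- and column-corrected plate score outside the 99.7% band of the plate's sample wells, on either side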
Numbers without * were called inactive; nt = no result shown. A selection: hits, their analogues and other compounds. The true share with any hit is near 28%.

SMILES	CYP2C19 activ	CYP2C9 act	CYP2C19 inhib	CYP2C9 inhib	hDAT+cocaine	D1 allo mod
Clc1ccc(-c2nc3ncccn3c2Nc2ccc3c(c2)OCO3)cc1	1	1.1	3	-6	0.0013	nt
c1ccc(Cn2nnnc2C(c2cccs2)N2CCCCCC2)cc1 (stereo not given)	nt	nt	nt	nt	-0.3	nt
COC(=O)C1CCN(C(c2cccs2)c2sc3nc(C)nn3c2O)CC1 (stereo not given)	0.5	1	47	-2	-0.39	0.024
CCn1c(SC(C)C(=O)NC2CCCc3ccccc32)nnc1-c1cccs1 (stereo not given)	0.1	0.1	89*	86*	0.67	nt
COc1cc(/C=N/NC(=O)c2c(-c3ccccc3)noc2C)ccc1O	0.5	0.2	52*	77*	-0.82	nt
COc1ccc(CC(=O)Nc2cccc(/C(C)=N/NC(=O)c3cccc([N+](=O)[O-])c3)c2)cc1	1	0.6	1	38	0.58	nt
O=c1c(-c2ccc(Br)cc2)coc2c(CN3CCOCC3)c(O)ccc12	0.8	0.4	19	58*	0.73	-1.9
COC(=O)c1cnn(C(=O)c2ccccc2Br)c1N	0.6	1	37	-3	-0.0057	nt
CC(C)CCNC(=O)NC(=O)CSc1nnc2ccccn12	0.9	1.2	6	-16	0.12	-0.14
CCC(CC)c1nnc(NC(=O)CCN2C(=O)c3ccccc3C2=O)s1	0.8	0.6	22	42	0.39	nt
COc1cccc(C(=O)Nc2cc(=O)n(C)c(=O)n2C)c1	nt	nt	nt	nt	0.0098	0.3
CC(CN(C)Cc1ccccc1)OC(=O)c1cccs1 (stereo not given)	nt	nt	nt	nt	0.21	-0.3
Cc1ccc(OCC(=O)N2CCCCCC2)c(C)c1	0.2	1.2	80*	-20	0.054	-0.43
COc1ccc2sc(NC(=O)CC(C)C)nc2c1	0.4	0.3	58*	66*	0.33	-0.93
O=C(CCn1cccc1)N1CCc2ccccc21	0.5	1	52*	-5	-0.0047	0.17
CC(C)CN(C(=O)COC(=O)CCc1c[nH]c2ccccc12)C1CCS(=O)(=O)C1 (stereo not given)	0.8	2.2*	16	-124	-0.086	-0.15
CCOc1ccc2nc3c(cc2c1)CN(CCCO)C(=NCCOC)S3	0.3	0.2	67*	83*	1.2	0.018
O=C(C1CCCN(S(=O)(=O)c2ccc(Cl)cc2)C1)N(Cc1cccs1)C1CC1 (stereo not given)	0.3	0.9	69*	13	-0.025	-0.76
CC1Cc2ccccc2N1C(=O)CSC1=NCCS1 (stereo not given)	0.9	1.2	14	-19	0.11	0.48
CC(C)CCn1c(CN2CCN(Cc3ccccc3)CC2)nc2c1c(=O)[nH]c(=O)n2C	0.9	0.8	14	25	1.1	0.31
O=C(CSc1nc2ccccc2[nH]1)Nc1ccc(F)cc1	0.1	0.2	94*	84*	-1.3	-0.62
Cc1ccc(CSc2sc(C(=O)c3ccccc3)c(N)c2C#N)cc1	0.7	0.4	31	61*	0.11	nt
CC(NC(=O)c1cccs1)C(c1cccs1)N1CCOCC1 (stereo not given)	nt	nt	nt	nt	-0.062	0.05
CCOc1ccc(C2CC(c3cccc(OC)c3OC)n3nnnc3N2)cc1Cl (stereo not given)	0	0.1	98*	89*	-4.3*	nt
N#CC1=C(N)N2C(=C(C#N)C13CCCCC3)SC1CCCCC12O (stereo not given)	0.6	0.6	41	40	0.22	nt
SMILES	CYP2C19 activ	CYP2C9 act	CYP2C19 inhib	CYP2C9 inhib	hDAT+cocaine	D1 allo mod
CCCC(C)C1C(C#N)=C(N)Oc2cc(C)oc(=O)c21 (stereo not given)	nt	nt	nt	nt	nt	-0.16
N#Cc1ccccc1Cn1c(=O)n(C2CCCC2)c(=O)c2ccccc21	0.1	0	86*	96*	0.19	nt
CS(=O)(=O)N1Cc2ccccc2CC1C(=O)OCC(=O)Nc1ccc2ccccc2c1 (stereo not given)	1	0.9	0	7	0.022	nt
COc1cc(OC)c(C2C(C(=O)Nc3ccc(C)cc3C)=C(C)Nc3ncnn32)cc1OC (stereo not given)	1.1	1.2	-11	-22	-0.52	-0.86
CCOC(=O)Nc1ccc(S(=O)(=O)Nc2nc(C)cc(C)n2)cc1	1	1.2	-3	-23	0.96	nt
COc1ccc(S(=O)(=O)Nc2cc(C)nn2-c2ccccc2)cc1	0.8	0	18	98*	-0.91	nt
CCC(=O)N1c2ccc(S(=O)(=O)N(CCO)Cc3ccccc3)cc2CC1C (stereo not given)	0.5	0.4	52*	56*	0.66	0.49
CN(C)c1oc(-c2ccc(OCc3ccccc3)cc2)nc1C#N	0.2	0.9	80*	15	-1.2	-0.74
COc1ccc(C2C3=C(N=C4SCC(=O)N42)c2ccccc2CC3)cc1 (stereo not given)	0	0.1	95*	91*	0.048	-0.44
Cc1ccc2c(c1)nnn2C1CCN(CC(=O)Nc2ccccc2N2CCOCC2)CC1	0.3	0.3	71*	75*	1.5	-0.22
COc1cc(OC)c(CN2CCN(c3ccc(F)cc3)CC2)cc1Br	0.2	0.9	78*	11	0.075	-0.051
Fc1ccc(NCc2nnc(SCc3nnc(-c4ccccc4)o3)n2Cc2ccccc2)cc1	0.2	0.3	79*	68*	1.3	-0.4
CC(C)(C)c1nnc2sc(SC/C(O)=C(\C#N)c3nc4ccccc4[nH]3)nn2c1=O	0.3	0.6	68*	43	-0.72	-0.11
O=C(/C=C/N1CCOCC1)c1ccc(-c2ccccc2)cc1	0.8	0.1	21	89*	-0.49	0.082
CCCCNC(=S)NNC(=O)c1csc(CC)c1	nt	nt	nt	nt	0.086	nt
COc1ccc(OC)c(S(=O)(=O)n2nc(C)cc2C)c1	0.3	0.9	68*	14	0.4	nt
O=C(NCC(=O)N(Cc1ccccc1)C(C(=O)NC1CCCCC1)c1ccco1)c1ccco1 (stereo not given)	nt	nt	nt	nt	0.18	nt
CN(C[C@H](CC1CCCCC1)N(C[C@H](Cc1ccccc1)N(CCc1ccccc1)N=O)N=O)N=O	nt	nt	nt	nt	-0.25	nt
CCCn1c(SCC(=O)N2CCN(c3ccc(OC)cc3)CC2)nc2c1c(=O)n(C)c(=O)n2C	0.9	0.8	13	18	-0.68	-5.2*
COc1ccc(C=O)cc1CSc1nnc(COc2cccc3cccnc23)o1	nt	nt	nt	nt	0.83	nt
Cn1c(=O)oc2cc(S(=O)(=O)NCCC(=O)N3CCc4ccccc43)ccc21	1.1	1.4	-10	-37	nt	1.3
Cc1nn(-c2ccccc2)c(C)c1NC(=O)c1ccc(S(=O)(=O)N2CCCC2)cc1	0.9	0.4	12	57*	1.3	0.23
Cc1c(NC(=O)N(C)C)c(=O)n(-c2ccccc2)n1C	nt	nt	nt	nt	0.32	nt
Cn1c2c(c(=O)n(C)c1=O)C1c3cc(Cl)ccc3OCC1CO2 (stereo not given)	0.3	0.9	69*	7	0.28	nt
CC(Sc1ccc2c(c1)OCCO2)C(=O)Nc1ncc(Cl)cc1Cl (stereo not given)	0.3	0.6	70*	42	0.17	nt
O=S(=O)(CCSc1nc2ccccc2s1)c1nc2ccccc2s1	0.8	0.3	24	74*	-1.2	nt
CCOC(=O)c1nnn(-c2nonc2N)c1CN1CCc2ccccc2C1	0.9	0.4	8	58*	-0.43	0.22
